# According to PMC5700166:
# Residue numbers refer to the chain shown, from its start.
# Assays:
# Test in all cases: protein-binding microarray (PBM); PBM: ~300 nM protein, 6 mM HEPES pH 7.8, 80 mM KCl, 0.5 mM EDTA, 0.5 mM EGTA, 6% glycerol, 35 ng/ul poly-dIdC, 1% milk, 1 h, room temperature; Ap Aiptasia and Nv Nematostella (sea anemones) / Co Capsaspora / Aq Amphimedon (sponge) / Dm Drosophila / Hu human; RHD is the Rel homology domain; high values mean tight binding
# Settings in all cases: dsDNA, one strand shown
# GST-Dm-Relish = biological target: T1, GST-Dm-Relish (Drosophila melanogaster, UniProt Q94527 99-473)
# T1 sequence: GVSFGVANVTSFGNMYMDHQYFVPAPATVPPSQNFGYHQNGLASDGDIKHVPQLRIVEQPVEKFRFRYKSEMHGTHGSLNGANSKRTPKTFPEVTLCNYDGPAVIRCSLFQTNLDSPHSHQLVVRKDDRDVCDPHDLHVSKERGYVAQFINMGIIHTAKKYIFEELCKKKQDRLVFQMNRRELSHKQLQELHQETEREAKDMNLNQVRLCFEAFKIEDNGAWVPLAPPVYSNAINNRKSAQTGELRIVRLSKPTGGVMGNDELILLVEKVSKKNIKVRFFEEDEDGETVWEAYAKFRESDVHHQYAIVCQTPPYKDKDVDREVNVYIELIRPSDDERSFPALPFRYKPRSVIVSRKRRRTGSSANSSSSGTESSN
# GST-Aq-NF-kB = biological target: T2, GST-Aq-NF-kB (Amphimedon queenslandica, UniProt A9Y5G7 2-389)
# T2 sequence: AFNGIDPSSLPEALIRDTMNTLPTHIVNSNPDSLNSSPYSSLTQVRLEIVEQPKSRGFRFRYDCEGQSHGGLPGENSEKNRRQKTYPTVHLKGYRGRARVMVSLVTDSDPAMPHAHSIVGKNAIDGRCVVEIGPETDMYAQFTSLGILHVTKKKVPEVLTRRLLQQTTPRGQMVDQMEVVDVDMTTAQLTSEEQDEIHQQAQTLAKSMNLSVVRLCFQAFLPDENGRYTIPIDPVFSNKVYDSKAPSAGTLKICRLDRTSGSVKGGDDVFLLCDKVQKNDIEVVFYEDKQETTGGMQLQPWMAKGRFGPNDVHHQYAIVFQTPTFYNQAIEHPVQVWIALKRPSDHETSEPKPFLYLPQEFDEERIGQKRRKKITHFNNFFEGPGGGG
# GST-Hu-p50 = GST-Hu-p50 (Homo sapiens, UniProt P19838 7-356)
# Sequence of GST-Hu-p50 (P19838 7-356): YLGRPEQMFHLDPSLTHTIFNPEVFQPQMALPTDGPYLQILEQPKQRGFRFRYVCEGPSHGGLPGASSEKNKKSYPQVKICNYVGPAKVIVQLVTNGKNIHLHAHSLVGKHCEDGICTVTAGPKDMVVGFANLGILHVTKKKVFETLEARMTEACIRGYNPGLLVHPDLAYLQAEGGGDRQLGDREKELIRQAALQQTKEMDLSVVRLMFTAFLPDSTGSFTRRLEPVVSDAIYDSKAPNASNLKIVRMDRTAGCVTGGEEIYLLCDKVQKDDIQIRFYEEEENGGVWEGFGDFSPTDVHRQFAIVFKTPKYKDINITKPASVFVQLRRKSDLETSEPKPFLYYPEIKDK
# [1] = biological target: T3, GST-Nv-NF-kB (Cys allele) (Nematostella vectensis, UniProt E5G601 2-411)
# T3 sequence: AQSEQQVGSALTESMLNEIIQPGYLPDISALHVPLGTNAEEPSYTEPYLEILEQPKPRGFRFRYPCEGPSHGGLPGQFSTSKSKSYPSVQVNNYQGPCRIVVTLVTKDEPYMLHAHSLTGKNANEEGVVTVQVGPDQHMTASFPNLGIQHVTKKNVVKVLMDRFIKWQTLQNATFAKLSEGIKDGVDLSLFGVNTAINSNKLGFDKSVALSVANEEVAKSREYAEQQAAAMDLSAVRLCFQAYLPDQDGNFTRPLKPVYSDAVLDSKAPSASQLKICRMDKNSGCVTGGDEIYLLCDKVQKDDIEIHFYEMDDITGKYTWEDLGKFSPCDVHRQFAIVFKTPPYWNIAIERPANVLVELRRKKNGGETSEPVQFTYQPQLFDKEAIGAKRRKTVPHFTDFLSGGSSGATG
# [2] = biological target: T4, GST-Nv-NF-kB (Ser allele) (Nematostella vectensis, UniProt A7UNT2 2-411)
# T4 sequence: T3 sequence with Q21R, C66S, S207N, E215Q, V217A, E225K, A268E, D399E
# GST-Ap-NF-kB RHD = biological target: T5, GST-Ap-NF-kB RHD (Exaiptasia pallida (Aiptasia), UniProt A0A913YAJ5 2-422)
# T5 sequence: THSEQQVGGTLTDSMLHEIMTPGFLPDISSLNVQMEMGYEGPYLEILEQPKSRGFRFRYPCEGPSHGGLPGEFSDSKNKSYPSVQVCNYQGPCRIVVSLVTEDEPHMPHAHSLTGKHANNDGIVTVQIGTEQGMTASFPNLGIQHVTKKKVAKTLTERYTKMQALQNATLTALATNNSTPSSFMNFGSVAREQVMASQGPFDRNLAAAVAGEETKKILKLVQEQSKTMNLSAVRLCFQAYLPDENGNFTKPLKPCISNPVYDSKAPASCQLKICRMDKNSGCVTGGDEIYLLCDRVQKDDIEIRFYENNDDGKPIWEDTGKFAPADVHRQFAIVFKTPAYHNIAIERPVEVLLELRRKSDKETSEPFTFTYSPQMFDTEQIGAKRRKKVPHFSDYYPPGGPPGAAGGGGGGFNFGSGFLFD
# GST-Co-NF-kB = biological target: T6, GST-Co-NF-kB (Capsaspora owczarzaki, UniProt F1ARL5 200-546)
# T6 sequence: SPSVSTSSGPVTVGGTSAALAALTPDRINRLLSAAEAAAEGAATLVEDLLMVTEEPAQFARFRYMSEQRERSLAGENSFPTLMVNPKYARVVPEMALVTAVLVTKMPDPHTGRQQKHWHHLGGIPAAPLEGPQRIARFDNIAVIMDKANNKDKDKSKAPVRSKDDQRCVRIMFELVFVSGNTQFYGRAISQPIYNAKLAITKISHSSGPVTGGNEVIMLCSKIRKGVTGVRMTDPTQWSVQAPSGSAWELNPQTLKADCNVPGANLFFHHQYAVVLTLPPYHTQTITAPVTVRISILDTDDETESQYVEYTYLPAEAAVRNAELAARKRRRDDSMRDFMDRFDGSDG
sequence,measurement,setting,value
CCGATTAACATCAGGAAACTCCATGATGTTAATCGGGTCTTGATTCGCTTGACGCTGCTG,binding signal,GST-Dm-Relish,1.62 z-score
same,binding signal,GST-Aq-NF-kB,2.15 z-score
CCGATTAACATCAGGATTTACCATGATGTTAATCGGGTCTTGATTCGCTTGACGCTGCTG,binding signal,GST-Dm-Relish,3.08 z-score
same,binding signal,GST-Aq-NF-kB,1.48 z-score
CCGATTAACATCAAGGAAAATCCTGATGTTAATCGGGTCTTGATTCGCTTGACGCTGCTG,binding signal,GST-Dm-Relish,1.5 z-score
same,binding signal,GST-Aq-NF-kB,3.1 z-score
CCGATTAACATCAGGACTTTACATGATGTTAATCGGGTCTTGATTCGCTTGACGCTGCTG,binding signal,GST-Dm-Relish,6.1 z-score
same,binding signal,GST-Aq-NF-kB,1.25 z-score
CCGATTAACATCAAAGGAATTTCTGATGTTAATCGGGTCTTGATTCGCTTGACGCTGCTG,binding signal,GST-Dm-Relish,1.13 z-score
same,binding signal,GST-Aq-NF-kB,1.12 z-score
CCGATTAACATCACGGTTTTTCCTGATGTTAATCGGGTCTTGATTCGCTTGACGCTGCTG,binding signal,GST-Dm-Relish,3.51 z-score
same,binding signal,GST-Aq-NF-kB,3.6 z-score
CCGATTAACATCAAAAATTCCGTTGATGTTAATCGGGTCTTGATTCGCTTGACGCTGCTG,binding signal,GST-Dm-Relish,1.08 z-score
same,binding signal,GST-Aq-NF-kB,2.1 z-score
CCGATTAACATCACGGCCTTTCCTGATGTTAATCGGGTCTTGATTCGCTTGACGCTGCTG,binding signal,GST-Dm-Relish,1.05 z-score
same,binding signal,GST-Aq-NF-kB,1.82 z-score
CCGATTAACATCACGTAAAACCCTGATGTTAATCGGGTCTTGATTCGCTTGACGCTGCTG,binding signal,GST-Dm-Relish,3.01 z-score
same,binding signal,GST-Aq-NF-kB,2.12 z-score
CCGATTAACATCACGTACTTTCCTGATGTTAATCGGGTCTTGATTCGCTTGACGCTGCTG,binding signal,GST-Dm-Relish,4.78 z-score
same,binding signal,GST-Aq-NF-kB,2.39 z-score
CCGATTAACATCAATAAATTTCCTGATGTTAATCGGGTCTTGATTCGCTTGACGCTGCTG,binding signal,GST-Dm-Relish,1.55 z-score
same,binding signal,GST-Aq-NF-kB,1.86 z-score
CCGATTAACATCAAGTAATTTCCTGATGTTAATCGGGTCTTGATTCGCTTGACGCTGCTG,binding signal,GST-Dm-Relish,2.36 z-score
same,binding signal,GST-Aq-NF-kB,1.18 z-score
CCGATTAACATCACCTGAACTATTGATGTTAATCGGGTCTTGATTCGCTTGACGCTGCTG,binding signal,GST-Hu-p50,1.45 z-score
CCGATTAACATCACTCTTCTCGGTGATGTTAATCGGGTCTTGATTCGCTTGACGCTGCTG,binding signal,[1],1.05 z-score
same,binding signal,[2],1.37 z-score
same,binding signal,GST-Dm-Relish,1.33 z-score
same,binding signal,GST-Hu-p50,1.72 z-score
CCGATTAACATCACCTTGAACGGTGATGTTAATCGGGTCTTGATTCGCTTGACGCTGCTG,binding signal,[1],1.56 z-score
same,binding signal,[2],1.73 z-score
same,binding signal,GST-Dm-Relish,1.69 z-score
same,binding signal,GST-Hu-p50,2.74 z-score
CCGATTAACATCACCAGGTTAGGTGATGTTAATCGGGTCTTGATTCGCTTGACGCTGCTG,binding signal,[1],1.1 z-score
same,binding signal,[2],1.85 z-score
same,binding signal,GST-Dm-Relish,1.36 z-score
same,binding signal,GST-Hu-p50,3.09 z-score
CCGATTAACATCAGCAAATTTCCTGATGTTAATCGGGTCTTGATTCGCTTGACGCTGCTG,binding signal,GST-Hu-p50,1.07 z-score
CCGATTAACATCAAAAAATCTCCTGATGTTAATCGGGTCTTGATTCGCTTGACGCTGCTG,binding signal,GST-Dm-Relish,1.02 z-score
same,binding signal,GST-Aq-NF-kB,1.21 z-score
CCGATTAACATCACCGAGTTAGTTGATGTTAATCGGGTCTTGATTCGCTTGACGCTGCTG,binding signal,[1],1.15 z-score
same,binding signal,GST-Hu-p50,1.5 z-score
CCGATTAACATCATGTTTGCGGGTGATGTTAATCGGGTCTTGATTCGCTTGACGCTGCTG,binding signal,GST-Ap-NF-kB RHD,1.22 z-score
same,binding signal,GST-Co-NF-kB,1.02 z-score
same,binding signal,GST-Hu-p50,1.53 z-score
CCGATTAACATCAGGTATTTCCATGATGTTAATCGGGTCTTGATTCGCTTGACGCTGCTG,binding signal,GST-Dm-Relish,2.79 z-score
same,binding signal,GST-Aq-NF-kB,3.5 z-score
